KCNH2 WT inh = qHTS for Inhibitors of KCHN2 3.1: Wildtype qHTS. Voltage-gated inwardly rectifying potassium channel KCNH2 (Homo sapiens), Q12809. U2OS, BacMam KCNH2, thallium flux FluxOr; hits give low values. activity change, % at 1.84 µM. 340,000 compounds, 0.37% hits. AID 720551, 2013;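 active = maximum activity change below -70%; inconclusive = maximum activity change between -70% and -50%; inactive = maximum activity change above -50%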
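U2OS cells transduced with wild-type KCNH2 virus are loaded with FluxOr dye for 45 min, and thallium flux is measured in kinetic reads before and after stimulation buffer. Rate constants are normalized to DMSO controls.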
SW480 rerep = A quantitative high throughput screen for small molecules that induce DNA re-replication in SW480 colon adenocarcinoma cells. Potency, µM (series often up to 46.1 µM), actives largely listed as activators. 340,000 compounds, 1.8% hits. SW480 DNA re-replication, Hoechst DNA content imaging, 48 h; note: nearly all actives have a fitted effect of over 55% in size
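DNA re-replication was detected as more nuclei of elevated Hoechst intensity after 48 hr exposure to compound (23 nL pinned per well of 250 cells).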
KCNH2 3.1 inh = qHTS for Inhibitors of KCHN2 3.1: Mutant qHTS; activity change, % (tested at about 1.8 µM); 340,000 compounds, 0.95% hits; U2OS KCNH2 3.1, thallium flux FluxOr; hits give low values; AID 720553, 2013; Potassium voltage-gated channel subfamily H member 2, brain isoform KCNH2 3.1 (human);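 active = maximum activity change below -70%; inconclusive = maximum activity change from -70% to -50%; inactive = maximum activity change above -50%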;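 note: thallium influx rate constant from kinetic fluorescence after stimulation buffer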
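Thallium flux via FluxOr fluorescence (Red40 quencher, 45 min loading) in U2OS cells virally expressing the KCNH2 3.1 isoform (1.77 x 10^8 /mL virus, overnight at 37 C). Rate constants from 2-min kinetic reads post-stimulation, normalised to positive and negative controls.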
MCF10A rereplic = A quantitative high throughput screen for small molecules that induce DNA re-replication in MCF 10a normal breast cells; Potency, µM (top dose mostly 46.1 µM), most hits filed as activators; 350,000 compounds, 2.9% hits; MCF 10A DNA re-replication, Hoechst nuclear intensity, 48 h; note: nearly all actives have a fitted effect of over 50% in size
KB-3-1 cytotox = qHTS assay for MDR1-selective chemotherapeutics: Primary screen using the parental adenocarcinoma cell KB-3-1 | KB-3-1 viability, CellTiter-Glo ATP luminescence, 72 h | Potency, µM (titrated, usually from 46.1 µM), hits mostly cytotoxic | 400,000 compounds, 1.4% hits | AID 1347075, 2019; note: nearly all actives have a fitted effect of over 60% in size
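Cytotoxicity in the drug-sensitive parental line KB-3-1 was scored as loss of CellTiter-Glo luminescence following 72 h incubation with compound. Values come from curve fitting of normalized concentration-response data.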
KB-V1 MDR tox = qHTS assay for MDR1-selective chemotherapeutics: Primary screen using the drug-selected MDR subline cells KB-V1; Potency, µM (doses to about 46.1 µM), actives largely listed as cytotoxic; AID 1347076, 2019; 400,000 compounds, 3.4% hits; KB-V1 MDR cells viability, CellTiter-Glo, 72 h; note: nearly all actives have a fitted effect of over 60% in size
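Compound-treated KB-V1 multidrug-resistant cells, 72 h, 37 degrees C; viability by CellTiter-Glo. Fitted qHTS curves give the values.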
Large screens that a line does not name were inactive. In the library only some 7.6% were active in any assay of this set; here they are far more common. Unless noted, calls come from the whole dose curve; as a rule, active = well fitted curve in the direction sought with a large enough effect; inconclusive = small, poorly fitted or top-dose-only effect, or another doubt; inactive = no such curve, though single readings can be large; an effect the other way counts as inactive or inconclusive.

CO/N=C/c1ccc(OC)c(Oc2nc(OC)cc(OC)n2)c1	SW480 rerep 18µM, MCF10A rereplic 16µM, KB-3-1 cytotox 18µM
O=C(Nc1cccc(S(=O)(=O)NC2=NCCCCC2)c1)c1cc(-c2ccncc2)nc2ccccc12	none
CCOC(=O)C1(Cc2ccccc2C(F)(F)F)CCN(Cc2ccc(COC)o2)CC1	MCF10A rereplic inconclusive, KB-3-1 cytotox 18µM, KB-V1 MDR tox inconclusive (no result: KCNH2 WT inh)
COc1cc(/C=C/c2onc(C)c2[N+](=O)[O-])cc(OC)c1OC	none
CC(=O)Nc1ccc(N(C(=O)Cc2c[nH]c3ccccc23)C(C(=O)NC2CCCCC2)c2ccco2)cc1 (configuration not stated)	none
COc1cc(C(=O)OCc2ccc(C)cc2)cc(NC(=O)c2cccs2)c1OC	SW480 rerep inconclusive, MCF10A rereplic 23µM, KB-V1 MDR tox inconclusive
O=C(CN1CCCCC1)Nc1ccccc1	KB-V1 MDR tox inconclusive
O=C(CCS(=O)(=O)c1ccc(Cl)cc1)Nc1nnc(-c2cccs2)o1	SW480 rerep 1.6µM, MCF10A rereplic inconclusive
COc1ccc(CCNC(=O)c2cccc3c2C(=O)N(C2CCCCC2)C3)cc1OC	KB-V1 MDR tox 18µM
COC(=O)c1sccc1NC(=O)c1cc(-c2ccc(C)cc2)nc2ccccc12	none
O=S(=O)(c1ccc(Br)cc1)N1CCN(c2nc(-c3ccccc3)nc3ccccc23)CC1	none (no result: KCNH2 WT inh, SW480 rerep, KCNH2 3.1 inh, MCF10A rereplic)
Cc1cccc(NC(=O)C(C)OC(=O)CNC(=O)C2CCCCC2)c1 (configuration not stated)	KCNH2 WT inh -144 (no result: SW480 rerep, MCF10A rereplic)
O=C(CN(Cc1ccc(F)cc1)C(=O)c1ccco1)NCc1ccc(F)cc1	KB-V1 MDR tox inconclusive
COC(=O)c1cc2c(ccn2-c2ccc(F)cc2)n1C(C)C	MCF10A rereplic inconclusive
COc1ccc(C)cc1S(=O)(=O)N(C)CC(=O)N1CCCCC1	KB-V1 MDR tox inconclusive
O=C(N/N=C/c1ccc2c(c1)OCO2)c1ccc2c(c1)OCCO2	SW480 rerep inconclusive, MCF10A rereplic inconclusive, KB-3-1 cytotox 16µM
O=C(C/C=N\O)Nc1ccc(Oc2ccccc2)cc1	none
O=C1c2cccnc2-c2ncccc21	none
Cc1ccc(NC(=O)C(C)Oc2ccccc2)cc1S(=O)(=O)N1CCCCCC1 (configuration not stated)	none
CSc1ccc(C(=O)C2CCCN(C(=O)c3cc(C)n(C)n3)C2)cc1 (configuration not stated)	none
Cc1cccc(OCCNc2cc(N3CCOCC3)ccc2[N+](=O)[O-])c1	none
O=C(CC[C@H]1O[C@@H](n2ccc(=O)[nH]c2=O)[C@H](O)[C@@H]1O)N[C@H](Cc1ccccc1)C(=O)NCC1CCCCC1	none (no result: KCNH2 WT inh, SW480 rerep, KCNH2 3.1 inh, MCF10A rereplic)
Cc1ccc(C)c(OCC(=O)Nc2ccc3c(c2)OCO3)c1C	SW480 rerep inconclusive, KB-3-1 cytotox 8.2µM, KB-V1 MDR tox inconclusive
CCCCc1nn2c(=O)cc(COC(=O)c3ccccc3NC(=O)C3CCCCC3)nc2s1	none (no result: KCNH2 WT inh, SW480 rerep, KCNH2 3.1 inh, MCF10A rereplic)
CCC1Nc2ncnc(N3CCN(c4ccccc4)CC3)c2N(Cc2ccc(Br)cc2)C1=O (configuration not stated)	SW480 rerep inconclusive, KCNH2 3.1 inh -88, MCF10A rereplic inconclusive
CCOC(=O)COc1ccc2c(C#N)c3ccccn3c2c1	SW480 rerep inconclusive, MCF10A rereplic 21µM (no result: KCNH2 WT inh)
COc1ccc(/C=C/C(=O)Nc2ccc3c(c2)CCC3)cc1OC	KB-V1 MDR tox 20.6µM
CN(Cc1ccccc1)C(=O)c1ncn(Cc2ccccc2)c1C(=O)N(C)Cc1ccccc1	KCNH2 3.1 inh -72
O=C(NCCCc1ccccc1)C1CC(=O)N(c2ccc3c(c2)OCCO3)C1 (configuration not stated)	KB-V1 MDR tox 23µM
O=C1CC(c2cccc([N+](=O)[O-])c2)c2c(ccc3ccccc23)N1 (configuration not stated)	SW480 rerep inconclusive, MCF10A rereplic inconclusive, KB-3-1 cytotox inconclusive, KB-V1 MDR tox 5.8µM

Screening data (PubChem)
